Test results reported in PubChem BioAssay.

These molecules were tested against AP-2 complex subunit beta (Homo sapiens) (UniProt P63010) (assay: inhibitors of arrestin peptide binding to AP2, pilot screen, biochemical, validation set, GST-AP2 beads, flow cytometry (AID 504541;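 further: AP2 carries R879A mutation and is captured from E. coli lysate; bead-bound FITC arrestin peptide fluorescence measuring arrestin peptide binding to AP2; 0% = DMSO wells and 100% = excess unlabeled arrestin peptide control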)). Settings: FITC arrestin peptide, at 10 µM, hits give high values, AP2 beta2 appendage fragment, R879A mutant;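 active means inhibition above 54%, about 3 SD of non-fluorescent compounds; inactive means the rest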.
AP-2 complex subunit beta (Homo sapiens), sequence (P63010 whole entry, looked up, the tested form may be a part, one chain of several): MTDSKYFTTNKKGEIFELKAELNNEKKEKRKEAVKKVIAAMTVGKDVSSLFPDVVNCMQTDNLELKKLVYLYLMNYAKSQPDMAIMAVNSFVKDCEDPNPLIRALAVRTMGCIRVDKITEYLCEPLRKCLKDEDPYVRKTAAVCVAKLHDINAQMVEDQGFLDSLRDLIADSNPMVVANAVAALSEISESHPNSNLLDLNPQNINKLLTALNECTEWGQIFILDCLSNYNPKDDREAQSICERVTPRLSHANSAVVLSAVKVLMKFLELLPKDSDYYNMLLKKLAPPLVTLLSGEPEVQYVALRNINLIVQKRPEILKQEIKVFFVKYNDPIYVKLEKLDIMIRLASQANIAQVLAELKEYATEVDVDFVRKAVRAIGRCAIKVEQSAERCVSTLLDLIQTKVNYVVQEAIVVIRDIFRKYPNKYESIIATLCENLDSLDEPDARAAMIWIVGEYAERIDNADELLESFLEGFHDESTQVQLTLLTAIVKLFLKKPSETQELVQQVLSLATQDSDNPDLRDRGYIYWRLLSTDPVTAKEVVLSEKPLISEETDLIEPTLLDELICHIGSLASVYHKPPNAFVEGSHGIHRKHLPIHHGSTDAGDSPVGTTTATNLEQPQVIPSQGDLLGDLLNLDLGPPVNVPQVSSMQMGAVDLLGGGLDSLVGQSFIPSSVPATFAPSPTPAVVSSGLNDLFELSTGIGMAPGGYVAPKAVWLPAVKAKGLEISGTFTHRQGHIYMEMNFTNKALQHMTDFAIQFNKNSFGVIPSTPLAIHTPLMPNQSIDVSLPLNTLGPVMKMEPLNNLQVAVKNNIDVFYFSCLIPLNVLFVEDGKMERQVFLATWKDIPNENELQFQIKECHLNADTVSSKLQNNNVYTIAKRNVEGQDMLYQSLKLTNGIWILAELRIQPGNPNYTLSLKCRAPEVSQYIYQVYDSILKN

inhibition, inactive:
COc1cc(/C=C(\C#N)C(=O)N2CCc3ccccc32)ccc1O -7.55%
O=C(Nc1ccccc1)c1ccccc1CCc1ccccc1 9.22%
COc1ccc(CCN2CCC(Nc3nc4ccccc4n3Cc3ccc(F)cc3)CC2)cc1 1.18%
CCOc1ccc(CC2c3cc(OCC)c(OCC)cc3CCN2C(=O)CN2CCN(C)CC2)cc1OCC (stereo not given) 5.19%
COc1ccc2c(CCNC(=O)c3ccc([N+](=O)[O-])cc3)c[nH]c2c1 -2.03%
O=c1[nH]c(Cc2ccccc2)nc2c1oc1ccccc12 -7.86%
O=C(c1ccccc1)N1CCN(C(=O)c2ccccc2)CC1 -3.54%
COc1ccccc1C1(CC(=O)N2CCCCC2)CCOC(C(C)C)C1 (stereo not given) -7.8%
COc1cc([C@@H]2c3cc4c(cc3[C@H](O)[C@H]3COC(=O)[C@H]23)OCO4)cc(OC)c1OC -1.6%
N=C1C(c2ccccc2)=C(O)CN1CCCO -7.8%
CCS(=O)(=O)Nc1cc(OC)c(OC)cc1Cc1nccc2cc(OC)c(OC)cc12 -7.26%
O=C(OCCN1CCCC1)C1(c2ccccc2)CCCC1 -5.26%
CC(=O)N1CC2(C)CN(C(C)=O)CC(C)(C1)C2 -12.9%
COc1ccc(CCCC(=O)O)c(C)c1 5.62%
Cc1ccc2c(CN3CCN(Cc4ccc5c(c4)OCO5)CC3)cc(=O)oc2c1C 4.85%
COc1ccc(C(=O)Nc2ccc(OC)c([N+](=O)[O-])c2)cc1Br 7.87%
O=C(Oc1cccccc1=O)c1ccccc1 1.79%
C=CCc1ccc(OCC(O)COc2ccc(CC=C)cc2OC)c(OC)c1 3.97%
COc1cc(NC(=O)N[C@@H](Cc2ccccc2)C(=O)O)cc(OC)c1 -3.53%
CC1/C(=C\c2ccc(Cl)cc2)C(=O)C2CC1C2(C)C (stereo not given) -1.54%
CCC(=O)c1ccc(O)cc1 -11.7%
COc1ccc(C(=O)[C@H]2[C@H]3C(=O)N(c4ccccc4)C(=O)[C@H]3C3C=CC=NN32)cc1 (stereo not given in full) 28.5%
C[C@H](NC(=O)Nc1ccccc1F)C(=O)O -4.89%
CCCN1C[C@H](CSC)C[C@@H]2c3cccc4[nH]cc(c34)C[C@H]21 1.85%
C[C@H](NC(=O)OC(C)(C)C)C(=O)NCC1CCC(C(=O)O)CC1 (stereo not given in full) -1.54%
